Among the data in PubChem BioAssay AID371 (SRMLSC, 2006) are growth inhibition values, retold here.

Hit rate of the full screen: of about 3,300 compounds, about 280 (8.5%) were called active.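 The calls were made as follows: active = mean growth inhibition over the two runs of 50% or more; inactive = mean growth inhibition under 50%.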 The entries come from a sample that favours actives as a whole.

A short description of the experiment: A549 NSCLC cell proliferation inhibitors – ATP luminescence, human non-small cell lung line, primary screen (AID 371).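 Also: compound exposure lasted 72 h before the ATP read; 0% = untreated cell signal and 100% = no luminescence left.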 The following applies: at 10 µM, active compounds read high.
`CC(=O)O[C@]1(C(C)=O)CC[C@H]2[C@@H]3C=C(C)C4=CC(=O)CC[C@]4(C)[C@H]3CC[C@@]21C`: the growth inhibition is 34.5% (inactive). The figure for `COc1ccc(Cn2c(=O)c3c(nc(NCCO)n3C)n(C)c2=O)cc1` is 3.12% (inactive). The figure for `Cn1c(N2CCN(c3ccccn3)CC2)nc2c1c(=O)n(Cc1ccc(Cl)cc1)c(=O)n2C` is 50.6% (active); for `Cn1c(=O)c2c(nc(Oc3ccc4c(c3)OCO4)n2Cc2ccc(Br)cc2)n(C)c1=O` it is 38% (inactive). In the case of `CCOC(=O)N1CCC(=C2c3ccc(Cl)cc3CCc3cccnc32)CC1`, the growth inhibition was 65.8% (active). Then `CCC(=O)Nc1cccc(-c2nnc(SCC(=O)NCc3ccco3)n2C)c1`, with -4.64% (inactive); and `Cc1ccc(Cn2ncc3c(N4CCN(Cc5ccc(Cl)cc5)CC4)ncnc32)cc1`, with 53.7% (active).

For `Cc1csc2nc(CSc3nc4ccccc4o3)cn12`, the growth inhibition was 29.3% (inactive). As to `CC1(C)Cc2c(C#N)c(SCCC#N)nc(N3CCOCC3)c2CS1`, the growth inhibition is 26.4% (inactive).

As to `Cc1[nH]c2ccc(F)cc2c(=O)c1SC(F)(F)C(F)C(F)(F)F` (configuration not stated), the growth inhibition is 35.6% (inactive). `CC(NC(=O)Nc1nnc(C(F)(F)F)s1)(C(F)(F)F)C(F)(F)F`: the growth inhibition was 11.8% (inactive). On to `O=C(Oc1oc(-c2ccco2)nc1C=Nc1ccccc1)c1ccco1`, for which the growth inhibition is 35.2% (inactive). Then `COc1cc2nc(N3CCN(C(=O)C4CCCO4)CC3)nc(N)c2cc1OC` (configuration not stated), with 15.4% (inactive); and `COc1ccc(CCn2c(=N)c(C(=O)NCc3ccco3)cc3c(=O)n4ccccc4nc32)cc1OC`, with 48.2% (inactive); and `CC(O)CNc1nc2c(c(=O)n(C)c(=O)n2C)n1Cc1cccc(C(F)(F)F)c1` (configuration not stated), with 22.2% (inactive). As to `COc1cccc(COc2nc3c(c(=O)n(C)c(=O)n3C)n2C)c1`, the growth inhibition is 29.5% (inactive).

Take `CCN(CC)CCN1C(=O)C(=O)/C(=C(/O)c2ccc(F)cc2)C1c1ccncc1` (configuration not stated): the growth inhibition was -7.83% (inactive). `CC1CCc2cc(F)cc3c(O)c(C(=O)NCc4ccco4)c(=O)n1c23` (configuration not stated): the growth inhibition was 46.7% (inactive). For the compound `N#CC(C(=O)Nc1ccc(Cl)c(Cl)c1)=C1Nc2ccccc2N1`, the growth inhibition is 38.8% (inactive). For the compound `CC(=O)Oc1oc(-c2ccccc2)nc1/C=N/c1ccccn1`, the growth inhibition was 17.6% (inactive). For `CC(C)(C)C1=Nn2c(nnc2-c2ccco2)SC1`, the growth inhibition was 2.63% (inactive).

Turning to `Nc1nc(N)c2nc(-c3ccccc3)c(N)nc2n1`, the growth inhibition is 82.4% (active). Regarding `Cn1c(=O)c2c(nc(NCc3ccc4c(c3)OCO4)n2Cc2ccc(F)cc2)n(C)c1=O`, the growth inhibition was 74.4% (active). As for `C=CCN(CC=C)c1nc2ccccc2nc1C(C#N)C(=O)OC(C)C` (configuration not stated), the growth inhibition is 23.2% (inactive).

Regarding `CCNC(=O)COn1c(SCC(=O)NCC)nc2ccccc2c1=O`, the growth inhibition was -0.37% (inactive).

Consider `COc1cccc(-c2nnc3sc(-c4ccccc4)nn23)c1`, for which the growth inhibition was 8.34% (inactive). With `CCOC(=O)C1CCN(c2ncnc3c2cnn3-c2ccc(OC)cc2)CC1`, the growth inhibition is 4.94% (inactive). As to `Cc1cc(N2C(=O)C(=O)/C(=C(/O)c3ccc(F)cc3)C2c2ccc(F)cc2)no1` (configuration not stated), the growth inhibition is 9.16% (inactive). For `CS(=O)(=O)c1ccc2nc(NC(NC(=O)c3ccco3)(C(F)(F)F)C(F)(F)F)sc2c1`, the growth inhibition is 29.9% (inactive). Turning to `CN(C)c1nc(OCCOC(=O)Nc2ccc(Cl)cc2Cl)nc(N(C)C)n1`, the growth inhibition was 25.3% (inactive).

Turning to `CN(C)c1ccc(C2C3C(=O)N(c4ccc(C(=O)O)cc4)C(=O)C3ON2c2ccccc2)cc1` (configuration not stated), the growth inhibition was 4.19% (inactive). Then `C(=C\c1ccccc1)/CN1CCN(C(c2ccccc2)c2ccccc2)CC1`, with 22.9% (inactive). Then `CCSc1nc(N)c2c3c(sc2n1)CCC3`, with 6.53% (inactive). Turning to `COc1cccc(N2CCN(C3CC(=O)N(c4cccc(Cl)c4)C3=O)CC2)c1` (configuration not stated), the growth inhibition was 4.23% (inactive). Turning to `COc1cccc(-c2nnc3sc(C4CCCCC4)nn23)c1`, the growth inhibition is 73.3% (active). In the case of `CC1(C)Cc2c(c(N3CCOCC3)nc3snc(N)c23)CO1`, the growth inhibition was 91% (active). Then `CC(=O)NCC(=O)OCN1C(=O)c2ccccc2C1=O`, with -2.75% (inactive); and `CN(C)c1cccc2c(S(=O)(=O)N3CCOCC3)cccc12`, with 15.9% (inactive); and `O=C(Oc1oc(-c2ccco2)nc1C=Nc1ccccc1)c1ccoc1`, with 34.4% (inactive).

As to `Cn1c(=O)c2c(nc(NCCCO)n2Cc2cccc(C(F)(F)F)c2)n(C)c1=O`, the growth inhibition was 29.2% (inactive).

For `c1coc(CNc2ncnc3ccccc23)c1`, the growth inhibition was 23.6% (inactive). As for `CCCSc1nnc(NC(=O)Nc2ccc(F)cc2)s1`, the growth inhibition was 70.3% (active). Then `CCCCCCCCNC(C)C(O)c1ccc(SC(C)C)cc1` (configuration not stated), with 92.4% (active).

Consider `N#Cc1c(N2CCCCC2)nc(N2CCCCC2)c2c1CCN(Cc1ccccc1)C2`, for which the growth inhibition is 19.3% (inactive).

Turning to `O=C(N(c1ccccc1)c1ccccc1)n1ccnc1`, the growth inhibition was 7.93% (inactive).

For the compound `CC(Sc1ccc2ccccc2n1)C(=O)O` (configuration not stated), the growth inhibition is -2.6% (inactive).

Regarding `CCOC(=O)C1=C(c2ccccc2)NC(SCC(=O)Nc2ccccc2C)=C(C#N)C1c1ccco1` (configuration not stated), the growth inhibition is 38.8% (inactive). Then `CCCCn1c(O)c(C=NCCCN(C)C)c(=O)[nH]c1=O`, with -0.32% (inactive); and `Cc1[nH]nc(-c2ccc(O)cc2O)c1Oc1ccccc1`, with 56.1% (active). Take `Cc1ccc(C(=O)CSC2=C(C#N)C(c3ccco3)C3=C(CCCC3=O)N2)cc1` (configuration not stated): the growth inhibition is 76.4% (active). For the compound `Cn1c(CSc2ncn[nH]2)nc2ccccc21`, the growth inhibition was -2.84% (inactive). For the compound `COc1ccc(N2CC(=O)N(c3ccc(OC)c(OC)c3)CC2=O)cc1OC`, the growth inhibition is -2.72% (inactive). For the compound `CCOC(=O)c1ccc(CSc2ncn[nH]2)o1`, the growth inhibition is -2.33% (inactive). As to `CCC(=O)N(Cc1cccs1)C1CCOC(C)(C)C1` (configuration not stated), the growth inhibition was 3.04% (inactive).

For the compound `CCCc1cc(C(=O)Cc2ccc(F)cc2)c(O)cc1O`, the growth inhibition was 89.5% (active). In the case of `CC1CN(C2CCN(S(=O)(=O)c3ccc4ccccc4c3)CC2)CC(C)O1` (configuration not stated), the growth inhibition is 8.58% (inactive). Turning to `Cc1ccc(OCC(=O)N(C)CCc2ccccn2)cc1`, the growth inhibition was -1.84% (inactive). Take `CN(C)CCCN1c2ccccc2CCc2ccccc21`: the growth inhibition is 16.1% (inactive). Take `CCCCC(=O)C1CCN(Cc2ccccc2)CC1`: the growth inhibition is -7.27% (inactive).

For the compound `CCC(=O)Nc1nc2ccccc2n1Cc1ccccc1C`, the growth inhibition is 64.4% (active). Take `CC(=O)Nc1n[nH]c(S(=O)(=O)Cc2ccc(Cl)cc2Cl)n1`: the growth inhibition is -13.6% (inactive).

Regarding `CCOC(=O)C1=C(C)NC(C)=C(C(=O)OC)C1c1cccc([N+](=O)[O-])c1` (configuration not stated), the growth inhibition was 52.7% (active).
